This is one part of a sample in which the strongest signals are shown more often than they occur.
Legend:
Experiment in all cases: glycan array binding signal (z-score within array); higher = stronger binding
Conditions in all cases: glycan notation: IUPAC condensed, linker removed
[1] = target: Fuc(a1-2)Gal(b1-3)GalNAc(a1-3)[Fuc(a1-2)]Gal(b1-4)GlcNAc
How it was run: (§1)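 The binding signal is a Z-score computed within each array. Data were drawn from 3228 arrays in the Consortium for Functional Glycomics database, restricted to those with a known protein sequence. Scores were averaged over arrays of the same protein sequence at different concentrations or buffers, and over linkers, and negative values can be taken as non-binding.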

[2] = target: Fuc(a1-2)Gal(b1-3)GlcNAc(b1-3)Gal(b1-4)Glc
How it was run: as §1

[3] = target: Fuc(a1-2)Gal(b1-3)GlcNAc6S
How it was run: as §1

[4] = target: Fuc(a1-2)Gal(b1-4)GlcNAc(b1-2)Man(a1-3)[Fuc(a1-2)Gal(b1-4)GlcNAc(b1-2)Man(a1-6)]Man(b1-4)GlcNAc(b1-4)[Fuc(a1-6)]GlcNAc
How it was run: as §1

[5] = target: Fuc(a1-2)Gal6S(b1-3)GlcNAc6S
How it was run: as §1

[6] = target: Fuc(a1-2)[Gal(a1-3)]Gal(b1-4)GlcNAc(b1-2)Man
How it was run: as §1

[7] = target: Fuc(a1-2)[GalNAc(a1-3)]Gal(b1-3)GalNAc(a1-3)[Fuc(a1-2)]Gal(b1-4)GlcNAc
How it was run: as §1

[8] = target: Fuc(a1-2)[GalNAc(a1-3)]Gal(b1-3)GlcNAc(b1-2)Man(a1-3)[Fuc(a1-2)[GalNAc(a1-3)]Gal(b1-3)GlcNAc(b1-2)Man(a1-6)]Man(b1-4)GlcNAc(b1-4)GlcNAc
How it was run: as §1

[9] = target: Fuc(a1-2)[GalNAc(a1-3)]Gal(b1-4)GlcNAc(b1-6)GalNAc
How it was run: as §1

[10] = target: Fuc(a1-3)[Gal(b1-4)]GlcNAc(b1-3)Gal(b1-3)[Fuc(a1-4)]GlcNAc
How it was run: as §1

[11] = target: Fuc(a1-3)[GalNAc(b1-4)]GlcNAc6S
How it was run: as §1

[12] = target: Gal(a1-3)Gal(b1-3)GlcNAc(b1-6)GalNAc
How it was run: as §1

[13] = target: Gal(a1-3)Gal(b1-4)[Fuc(a1-3)]GlcNAc
How it was run: as §1

[14] = target: Gal(b1-3)GalNAc(b1-4)[Neu5Ac(a2-3)]Gal(b1-4)Glc
How it was run: as §1

[15] = target: Gal(b1-3)GlcNAc(b1-3)Gal(b1-4)GlcNAc(b1-6)[Gal(b1-3)GlcNAc(b1-3)]Gal(b1-4)Glc
How it was run: as §1

[16] = target: Gal(b1-3)GlcNAc(b1-3)Gal(b1-4)[Fuc(a1-3)]GlcNAc
How it was run: as §1

[17] = target: Gal(b1-4)GlcNAc(b1-2)Man(a1-3)[Gal(b1-4)GlcNAc(b1-2)Man(a1-6)]Man(b1-4)GlcNAc(b1-4)[Fuc(a1-6)]GlcNAc
How it was run: as §1

[18] = target: Gal(b1-4)GlcNAc(b1-2)[Gal(b1-4)GlcNAc(b1-6)]Man(a1-6)[Gal(b1-4)GlcNAc(b1-2)Man(a1-3)]Man(b1-4)GlcNAc(b1-4)GlcNAc
How it was run: as §1

[19] = target: Gal(b1-4)GlcNAc(b1-3)Gal(b1-4)Glc
How it was run: as §1

[20] = target: Gal(b1-4)GlcNAc(b1-3)Gal(b1-4)GlcNAc(b1-3)Gal(b1-4)GlcNAc(b1-2)Man(a1-3)[Gal(b1-4)GlcNAc(b1-3)Gal(b1-4)GlcNAc(b1-3)Gal(b1-4)GlcNAc(b1-2)Man(a1-6)]Man(b1-4)GlcNAc(b1-4)GlcNAc
How it was run: as §1

[21] = target: Gal(b1-4)GlcNAc(b1-3)Gal(b1-4)GlcNAc(b1-3)Gal(b1-4)GlcNAc(b1-3)Gal(b1-4)GlcNAc(b1-2)Man(a1-3)[Gal(b1-4)GlcNAc(b1-3)Gal(b1-4)GlcNAc(b1-3)Gal(b1-4)GlcNAc(b1-3)Gal(b1-4)GlcNAc(b1-2)Man(a1-6)]Man(b1-4)GlcNAc(b1-4)GlcNAc
How it was run: as §1

[22] = target: Gal(b1-4)GlcNAc(b1-3)Gal(b1-4)GlcNAc(b1-3)Gal(b1-4)GlcNAc(b1-3)Gal(b1-4)GlcNAc(b1-2)Man(a1-3)[Gal(b1-4)GlcNAc(b1-3)Gal(b1-4)GlcNAc(b1-3)Gal(b1-4)GlcNAc(b1-3)Gal(b1-4)GlcNAc(b1-2)Man(a1-6)]Man(b1-4)GlcNAc(b1-4)[Fuc(a1-6)]GlcNAc
How it was run: as §1

[23] = target: Gal(b1-4)GlcNAc(b1-3)Gal(b1-4)GlcNAc(b1-6)[Gal(b1-3)]GalNAc
How it was run: as §1

[24] = target: Gal(b1-4)GlcNAc(b1-6)GalNAc
How it was run: as §1

B1: YghJ (Escherichia coli), E3PJ90 (protein)
chain: MNKKFKYKKSLLAAILSATLLAGCDGGGSGSSSDTPPVDSGTGSLPEVKPDPTPNPEPTPEPTPDPEPTPEPIPDPEPTPEPEPEPVPTKTGYLTLGGSQRVTGATCNGESSDGFTFKPGEDVTCVAGNTTIATFNTQSEAARSLRAVEKVSFSLEDAQELAGSDDKKSNAVSLVTSSNSCPANTEQVCLTFSSVIESKRFDSLYKQIDLAPEEFKKLVNEEVENNAATDKAPSTHTSPVVPVTTPGTKPDLNASFVSANAEQFYQYQPTEIILSEGRLVDSQGYGVAGVNYYTNSGRGVTGENGEFSFSWGEAISFGIDTFELGSVRGNKSTIALTELGDEVRGANIDQLIHRYSTTGQNNTRVVPDDVRKVFAEYPNVINEIINLSLSNGATLGEGEQVVNLPNEFIEQFNTGQAKEIDTAICAKTDGCNEARWFSLTTRNVNDGQIQGVINKLWGVDTNYKSVSKFHVFHDSTNFYGSTGNARGQAVVNISNAAFPILMARNDKNYWLAFGEKRAWDKNELAYITEAPSIVRPENVTRETASFNLPFISLGQVGDGKLMVIGNPHYNSILRCPNGYSWNGGVNKDGQCTLNSDPDDMKNFMENVLRYLSNDRWLPDAKSSMTVGTNLETVYFKKHGQVLGNSAPFAFHKDFTGITVKPMTSYGNLNPDEVPLLILNGFEYVTQWGSDPYSIPLRADTSKPKLTQQDVTDLIAYMNKGGSVLIMENVMSNLKEESASGFVRLLDAAGLSMALNKSVVNNDPQGYPDRVRQRRSTPIWVYERYPAVDGKPPYTIDDTTKEVIWKYQQENKPDDKPKLEVASWQEEVEGKQVTQFAFIDEADHKTPESLAAAKQRILDAFPGLEVCKDSDYHYEVNCLEYRPGTDVPVTGGMYVPQYTQLDLSADTAKAMLQAADLGTNIQRLYQHELYFRTNGRQGERLNSVDLERLYQNMSVWLWNETKYRYEEGKEDELGFKTFTEFLNCYTNNAYVGTQCSAELKKSLIDNKMIYGEESSKAGMMNPSYPLNYMEKPLTRLMLGRSWWDLNIKVDVEKYPGVVNTNGETVTQNINLYSAPTKWFAGNMQSTGLWAPAQQEVSIESKSTVPVTVTVALADDLTGREKHEVSLNRPPRVTKTYDLKANDKVTFKVPYGGLIYIKGDSKEVQSADFTFTGVVKAPFYKDGKWQHDLNSPAPLGELESASFVYTTPKKNLNASNYTGGLEQFANDLDTFASSMNDFYGRDSEDGKHRMFTYKNLPGHKHRFANDVQISIGDAHSGYPVMNSSFSPNSTTLPTTPLNDWLIWHEVGHNAAETPLTVPGATEVANNVLALYMQDRYLGKMNRVADDITVAPEYLEESNGQAWARGGAGDRLLMYAQLKEWAEKNFDIKKWYPDGTPLPEFYSEREGMKGWNLFQLMHRKARGDEVSNDKFGGKNYCAESNGNAADTLMLCASWVAQTDLSEFFKKWNPGANAYQLPGASEMSFEGGVSQSAYNTLASLDLPKPEQGPETINQVTEHKMSAE
[1]
  glycan array binding signal (z-score): -1.47
[2]
  glycan array binding signal (z-score): -0.678
[3]
  glycan array binding signal (z-score): 2.47
[4]
  glycan array binding signal (z-score): -0.129
[5]
  glycan array binding signal (z-score): 3.49
[6]
  glycan array binding signal (z-score): -1.3
[7]
  glycan array binding signal (z-score): -0.92
[8]
  glycan array binding signal (z-score): 0.546
[9]
  glycan array binding signal (z-score): 0.95
[10]
  glycan array binding signal (z-score): 2.74
[11]
  glycan array binding signal (z-score): 0.125
[12]
  glycan array binding signal (z-score): 0.282
[13]
  glycan array binding signal (z-score): -2.21
[14]
  glycan array binding signal (z-score): -0.276
[15]
  glycan array binding signal (z-score): 1.23
[16]
  glycan array binding signal (z-score): 2.4
[17]
  glycan array binding signal (z-score): 2.37
[18]
  glycan array binding signal (z-score): 0.576
[19]
  glycan array binding signal (z-score): 0.172
[20]
  glycan array binding signal (z-score): 0.559
[21]
  glycan array binding signal (z-score): -0.172
[22]
  glycan array binding signal (z-score): 2.84
[23]
  glycan array binding signal (z-score): -0.193
[24]
  glycan array binding signal (z-score): -0.103

From the supplement of paper PMC8728848
